PubChem BioAssay AID2061166 (Soto Lab, Mitchell Center for Alzheimers Disease and …, 2025)
Where “and” joins values, the source holds several entries; their conditions need not be identical. Equal entries are not always repeated. Calls of active or inactive are those of the source.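 How the source made its calls: active means mean tau seeding fluorescence area under 1% of vehicle, meaning inhibition above a set limit; inactive means the rest.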

Each molecule was assayed against Microtubule-associated protein tau (Homo sapiens) (UniProt P10636) (assay: blockers of AD brain-seeded tau fibril growth – biochemical, seed amplification, ThT fluorescence, primary screen (AID 2061166)). Settings: Recombinant tau seeded by AD brain, ThT fluorescence AUC; at 100 µM; stronger effect = higher value.
Chain of Microtubule-associated protein tau (Homo sapiens) (P10636 whole entry, looked up): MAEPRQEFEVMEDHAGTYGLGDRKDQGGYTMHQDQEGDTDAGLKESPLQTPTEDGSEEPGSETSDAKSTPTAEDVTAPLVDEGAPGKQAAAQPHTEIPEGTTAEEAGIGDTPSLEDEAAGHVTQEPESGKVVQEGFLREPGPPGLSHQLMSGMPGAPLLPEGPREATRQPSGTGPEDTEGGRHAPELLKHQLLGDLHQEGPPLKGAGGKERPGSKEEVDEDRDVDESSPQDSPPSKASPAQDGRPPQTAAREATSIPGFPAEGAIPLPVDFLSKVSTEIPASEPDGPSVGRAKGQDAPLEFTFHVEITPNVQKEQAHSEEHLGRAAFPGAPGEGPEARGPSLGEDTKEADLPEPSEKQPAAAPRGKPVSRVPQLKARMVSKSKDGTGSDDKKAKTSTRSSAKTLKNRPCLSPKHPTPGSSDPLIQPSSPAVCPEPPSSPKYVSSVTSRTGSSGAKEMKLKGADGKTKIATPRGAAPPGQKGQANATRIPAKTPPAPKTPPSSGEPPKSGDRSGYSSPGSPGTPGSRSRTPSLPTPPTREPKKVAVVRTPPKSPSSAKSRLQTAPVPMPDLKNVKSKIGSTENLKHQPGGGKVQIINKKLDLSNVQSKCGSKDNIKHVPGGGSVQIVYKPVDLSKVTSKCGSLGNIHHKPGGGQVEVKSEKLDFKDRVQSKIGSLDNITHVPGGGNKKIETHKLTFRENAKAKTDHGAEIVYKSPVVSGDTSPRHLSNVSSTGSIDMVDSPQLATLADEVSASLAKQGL

Row | Structure (SMILES) | inhibition
1 | O=c1c(-c2ccc(O)cc2)coc2cc(O)cc(O)c12 | -59.4% (inactive)
2 | C[N+](C)=c1ccc2nc3ccc(N)cc3sc-2c1 | 100% (active)
3 | O=C(C=Cc1ccc(O)c(O)c1)OC(Cc1ccc(O)c(O)c1)C(=O)O (configuration not stated) | 95% (inactive)
4 | O=C1CSC(=S)N1 | -4.3% (inactive)
5 | CCCNC1CCc2nc(N)sc2C1 (configuration not stated) | 13.7% (inactive) and -33.7% (inactive)
6 | COc1cc(C=CC(=O)CC(=O)C=Cc2ccc(O)c(OC)c2)ccc1O | 86.4% (inactive)
7 | CN(C)CCc1c[nH]c2ccc(Cn3cncn3)cc12 | -4.86% (inactive)
8 | CC(C)(C)c1cc(C(C)(C)C)c(NC(=O)c2c[nH]c3ccccc3c2=O)cc1O | -88.7% (inactive)
9 | Nc1ccc(S(=O)(=O)c2ccc(N)cc2)cc1 | 26.5% (inactive)
10 | CCCCCCCCc1ccc(CCC(N)(CO)CO)cc1 | 59.3% (inactive)
11 | CCC1(O)C(=O)OCc2c1cc1n(c2=O)Cc2cc3c(CN(C)C)c(O)ccc3nc2-1 (configuration not stated) | 91.5% (inactive)
12 | CCN(CC)CC#CCOC(=O)C(O)(c1ccccc1)C1CCCCC1 (configuration not stated) | -0.433% (inactive)
13 | Oc1cc(O)c2c(c1)OC(c1ccc(O)c(O)c1)C(O)C2 (configuration not stated) | 88.6% (inactive)
14 | O=C(O)CCCc1ccccc1 | 8.12% (inactive)
15 | COC(=O)/C=C/C(=O)OC | 3.37% (inactive)
16 | Cc1ccc(C(C)C)cc1O | 10.5% (inactive)

Row | Structure (SMILES) | inhibition
17 | OC(CCN1CCCCC1)(c1ccccc1)C1CCCCC1 (configuration not stated) | 21.7% (inactive)
18 | CN(C)c1ccc2nc3ccc(=[N+](C)C)cc-3sc2c1 | 100% (active)
19 | CN(C)CC(c1ccc(O)cc1)C1(O)CCCCC1 (configuration not stated) | 15.1% (inactive)
20 | C#CCC(Cc1cnc2nc(N)nc(N)c2n1)c1ccc(C(=O)NC(CCC(=O)O)C(=O)O)cc1 (configuration not stated) | -3.35% (inactive)
21 | CC12CC3CC(C)(C1)CC(N)(C3)C2 | 10.2% (inactive)
22 | CN(C)CCCN1c2ccccc2Sc2ccc(Cl)cc21 | 25.9% (inactive)
23 | CNCCC(Oc1cccc2ccccc12)c1cccs1 (configuration not stated) | 48.5% (inactive)
24 | CC(=O)C1CCC2C3CC=C4CC(O)CCC4(C)C3CCC12C (configuration not stated) | 41.9% (inactive)
25 | CC(=O)OCC(=O)C1(O)C(C)CC2C3CCC4=CC(=O)C=CC4(C)C3(F)C(O)CC21C (configuration not stated) | 46.2% (inactive)
26 | CC1(C)SC2C(NC(=O)C(N)c3ccc(O)cc3)C(=O)N2C1C(=O)O (configuration not stated) | -6.81% (inactive)
27 | Cc1nc2c([nH]1)CCN(C(=O)c1ccc(NC(=O)c3ccccc3-c3ccccc3)cc1)c1ccccc1-2 | 6.08% (inactive)
28 | COc1ccc(C2CNC(=O)C2)cc1OC1CCCC1 (configuration not stated) | 16.3% (inactive)
29 | CC1(C)OC2COC3(COS(N)(=O)=O)OC(C)(C)OC3C2O1 (configuration not stated) | 20.5% (inactive)
30 | CCCCCCCCCC(=O)O | 0.189% (inactive)
31 | CS(=O)(=O)c1ccc(C(=O)Nc2ccc(Cl)c(-c3ccccn3)c2)c(Cl)c1 | 44% (inactive)
32 | CCN(CC)C(=S)SSC(=S)N(CC)CC | -17.5% (inactive)
